The panel holds about 83,000 compounds, 20% with a hit somewhere; the sample as a whole holds those more often.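 The endpoint reported here, percent growth, reads 100 for growth as untreated, 0 for no net growth and -100 for all cells dead.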 Calls of active or inactive are those of the source. The calls were made as follows: active = growth percent below 10; inactive = the rest.
Columns and labels:
Assay in all cases: NCI-60 one-dose screen, 48 h (100 = growth as untreated, 0 = no growth, -100 = all killed)
SK-MEL-2 melanoma = conditions: 10 µM unless noted
EKVX NSCLC = conditions: 10 µM unless noted
SN12C renal = conditions: 10 µM unless noted
UO-31 renal = conditions: 10 µM unless noted
TK-10 renal = conditions: 10 µM unless noted
ACHN renal = conditions: 10 µM unless noted
CAKI-1 renal = conditions: 10 µM unless noted
A498 renal = conditions: 10 µM
HL-60(TB) leukemia = conditions: 10 µM unless noted
CCRF-CEM leukemia = conditions: 10 µM unless noted
MOLT-4 leukemia = conditions: 10 µM unless noted
SR leukemia = conditions: 10 µM unless noted
RPMI-8226 leukemia = conditions: 10 µM unless noted
OVCAR-8 ovarian = conditions: 10 µM unless noted
OVCAR-5 ovarian = conditions: 10 µM unless noted
OVCAR-4 ovarian = conditions: 10 µM unless noted
SK-OV-3 ovarian = conditions: 10 µM unless noted
IGROV1 ovarian = conditions: 10 µM unless noted
OVCAR-3 ovarian = conditions: 10 µM unless noted
HS 578T breast = conditions: 10 µM unless noted

Measured: growth

COC1CC2c3ccccc3C1C(C)=[N+]2C (stereo unspecified)
inactive: SK-MEL-2 melanoma 91.8% | EKVX NSCLC 97.4% | SN12C renal 94.1% | UO-31 renal 94% | TK-10 renal 98.8% | ACHN renal 99.3% | CAKI-1 renal 69.3% | A498 renal 80.8% | HL-60(TB) leukemia 113% | CCRF-CEM leukemia 76.7% | MOLT-4 leukemia 101% | SR leukemia 105% | RPMI-8226 leukemia 75.3% | OVCAR-8 ovarian 96.6% | OVCAR-5 ovarian 93.8% | OVCAR-4 ovarian 83.7% | SK-OV-3 ovarian 105% | IGROV1 ovarian 92.5% | OVCAR-3 ovarian 102%

CCCC(=O)O[C@@H]1C[C@H]2C[C@@H](O[C@@H]3O[C@@H](C)[C@@H](O)[C@@H](O)[C@H]3OC)C[C@@H](C[C@@H](C)/C=C/C=C\C[C@@H]3O[C@@H](C[C@@H]3C)[C@@H](O)C[C@H]3C[C@@]1(O)C(=O)O3)O2
inactive: SK-MEL-2 melanoma 57.8% | EKVX NSCLC 22.6% | SN12C renal 58.7% | UO-31 renal 34.2% | TK-10 renal 29% | ACHN renal 62% | CAKI-1 renal 60.9% | A498 renal 79.9% | HL-60(TB) leukemia 29.9% | CCRF-CEM leukemia 50.9% | MOLT-4 leukemia 37.5% | SR leukemia 85.9% | RPMI-8226 leukemia 27.3% | OVCAR-8 ovarian 41.1% | OVCAR-5 ovarian 74.5% | OVCAR-4 ovarian 25.4% | SK-OV-3 ovarian 52.4% | IGROV1 ovarian 70.1% | OVCAR-3 ovarian 59.8% | HS 578T breast 96.7%

Clc1cccc(N2COOC3(OOC2)C2CC4CC(C2)CC3C4)c1
inactive: SK-MEL-2 melanoma 98.3% | EKVX NSCLC 94.2% | SN12C renal 76% | TK-10 renal 40.9% | ACHN renal 62.1% | CAKI-1 renal 76.4% | A498 renal 110% | HL-60(TB) leukemia 20.2% | MOLT-4 leukemia 77.8% | SR leukemia 37.7% | RPMI-8226 leukemia 53.8% | OVCAR-8 ovarian 58.1% | OVCAR-5 ovarian 84.3% | OVCAR-4 ovarian 95.3% | SK-OV-3 ovarian 98.1% | OVCAR-3 ovarian 19.2% | HS 578T breast 88.6%
active: UO-31 renal -89.6% | CCRF-CEM leukemia -32.7% | IGROV1 ovarian -54.4%

O=C(CC1(O)C(=O)Nc2ccccc21)c1ccc(C(=O)NCC2CCC3(CC2)OOC2(CCCCC2)OO3)cc1 (stereo unspecified)
inactive: SK-MEL-2 melanoma 70.7% | EKVX NSCLC 58.3% | SN12C renal 74.4% | TK-10 renal 104% | ACHN renal 60.1% | CAKI-1 renal 39.5% | A498 renal 93.7% | HL-60(TB) leukemia 31.7% | MOLT-4 leukemia 58.4% | SR leukemia 10.8% | RPMI-8226 leukemia 48.1% | OVCAR-8 ovarian 45.3% | OVCAR-5 ovarian 106% | OVCAR-4 ovarian 71.9% | SK-OV-3 ovarian 81.2% | IGROV1 ovarian 41% | OVCAR-3 ovarian 74.1%
active: UO-31 renal -77.2% | CCRF-CEM leukemia 7.85%

CCCCCCCCOC(=O)CCN1CC1
inactive: SK-MEL-2 melanoma 119% | EKVX NSCLC 99% | SN12C renal 106% | UO-31 renal 92.8% | TK-10 renal 127% | ACHN renal 103% | CAKI-1 renal 98.4% | A498 renal 84.2% | HL-60(TB) leukemia 149% | CCRF-CEM leukemia 110% | MOLT-4 leukemia 103% | SR leukemia 101% | RPMI-8226 leukemia 103% | OVCAR-8 ovarian 102% | OVCAR-5 ovarian 104% | OVCAR-4 ovarian 115% | SK-OV-3 ovarian 109% | IGROV1 ovarian 115% | OVCAR-3 ovarian 108% | HS 578T breast 99.6%

Clc1ccc(N2COOC3(OOC2)C2CC4CC(C2)CC3C4)cc1
active: UO-31 renal -92.1% | HL-60(TB) leukemia -58% | CCRF-CEM leukemia -50.3% | IGROV1 ovarian -52.9% | OVCAR-3 ovarian 4.41%
inactive: SK-MEL-2 melanoma 87.4% | EKVX NSCLC 64.2% | SN12C renal 66.9% | TK-10 renal 27.2% | ACHN renal 29.4% | CAKI-1 renal 52.3% | A498 renal 96.8% | MOLT-4 leukemia 56.9% | SR leukemia 11.2% | RPMI-8226 leukemia 35.6% | OVCAR-8 ovarian 46.6% | OVCAR-5 ovarian 70.4% | OVCAR-4 ovarian 87.1% | SK-OV-3 ovarian 92.9% | HS 578T breast 75.9%

O=C1N[C@@H]2[C@@H](O)[C@@H](O)[C@H](O)C[C@H]2c2cc3c(c(O)c21)OCO3
active: SK-MEL-2 melanoma -63.6% | EKVX NSCLC -26.3% | SN12C renal -18.4% | UO-31 renal -31% | TK-10 renal -12.6% | ACHN renal -45.5% | CAKI-1 renal -7.77% | A498 renal -53.4% | HL-60(TB) leukemia -37.8% | CCRF-CEM leukemia 2.84% | MOLT-4 leukemia -6.14% | SR leukemia 6.14% | RPMI-8226 leukemia -24.2% | OVCAR-8 ovarian -7.71% | OVCAR-5 ovarian -13.4% | OVCAR-4 ovarian -23.7% | SK-OV-3 ovarian -11.2% | IGROV1 ovarian -7.85% | OVCAR-3 ovarian -10.8% | HS 578T breast -14.2%

COC(=O)[C@@H](C)C[C@H](Cc1ccccc1)NC(=O)c1csc([C@@H](C[C@H](C(C)C)N(C)C(=O)[C@@H](NC(=O)C23CC(NC(C)=O)(C2)C3)C2CC2)OC(C)=O)n1
active: HL-60(TB) leukemia -17.2% | CCRF-CEM leukemia 9.99% | OVCAR-3 ovarian -7.77% | HS 578T breast 7.48%
inactive: SK-MEL-2 melanoma 49% | EKVX NSCLC 78.8% | SN12C renal 51.7% | UO-31 renal 95.4% | TK-10 renal 77.1% | ACHN renal 96.2% | CAKI-1 renal 95.3% | A498 renal 48.3% | MOLT-4 leukemia 57.4% | SR leukemia 29.1% | RPMI-8226 leukemia 12% | OVCAR-8 ovarian 69.1% | OVCAR-5 ovarian 103% | OVCAR-4 ovarian 77.7% | SK-OV-3 ovarian 78.9% | IGROV1 ovarian 49.4%

C=C(C)[C@@]12OC3(/C=C/C=C/CCCCC)O[C@@H]1[C@@H]1[C@@H]4O[C@]4(CO)[C@@H](O)[C@]4(O)C(=O)C(C)=C[C@H]4[C@@]1(O3)[C@H](C)[C@H]2OC(=O)c1ccccc1
active: A498 renal -47.2% | HL-60(TB) leukemia -7.45% | HS 578T breast 4%
inactive: SK-MEL-2 melanoma 80.4% | EKVX NSCLC 67.4% | SN12C renal 16.5% | UO-31 renal 39.7% | TK-10 renal 47.1% | ACHN renal 42.9% | CAKI-1 renal 69.8% | CCRF-CEM leukemia 45.8% | MOLT-4 leukemia 31.2% | SR leukemia 67.2% | RPMI-8226 leukemia 66.4% | OVCAR-8 ovarian 82.6% | OVCAR-5 ovarian 107% | OVCAR-4 ovarian 72.2% | SK-OV-3 ovarian 102% | IGROV1 ovarian 52.3% | OVCAR-3 ovarian 61.6%

OCc1ccc2c(c1)OCO2
inactive: SK-MEL-2 melanoma 99.5% | EKVX NSCLC 96.3% | SN12C renal 101% | UO-31 renal 88% | TK-10 renal 91.7% | ACHN renal 104% | CAKI-1 renal 93.2% | A498 renal 111% | HL-60(TB) leukemia 96.1% | CCRF-CEM leukemia 102% | MOLT-4 leukemia 91.9% | SR leukemia 95.5% | RPMI-8226 leukemia 102% | OVCAR-8 ovarian 95.7% | OVCAR-5 ovarian 97% | OVCAR-4 ovarian 101% | SK-OV-3 ovarian 95.6% | IGROV1 ovarian 106% | OVCAR-3 ovarian 107% | HS 578T breast 97.1%

CO[C@H]1CC[C@@]2(C)C(=CC[C@@H]3[C@@H]2CC[C@]2(C)C(=O)C(=O)C[C@@H]32)C1
inactive: SK-MEL-2 melanoma 128% | EKVX NSCLC 108% | SN12C renal 95.5% | UO-31 renal 86.9% | TK-10 renal 117% | ACHN renal 102% | CAKI-1 renal 93% | A498 renal 82.1% | HL-60(TB) leukemia 141% | CCRF-CEM leukemia 95.3% | MOLT-4 leukemia 115% | SR leukemia 107% | RPMI-8226 leukemia 88.9% | OVCAR-8 ovarian 93.3% | OVCAR-5 ovarian 103% | OVCAR-4 ovarian 113% | SK-OV-3 ovarian 103% | IGROV1 ovarian 120% | OVCAR-3 ovarian 105% | HS 578T breast 92.6%

Cc1ccc(C(Cc2ccccc2)NCCO)cc1 (stereo unspecified)
inactive: SK-MEL-2 melanoma 54.7% | EKVX NSCLC 100% | SN12C renal 102% | UO-31 renal 86.1% | TK-10 renal 88% | ACHN renal 89.6% | CAKI-1 renal 98% | A498 renal 97.9% | HL-60(TB) leukemia 91.4% | CCRF-CEM leukemia 98.5% | MOLT-4 leukemia 88.2% | SR leukemia 105% | RPMI-8226 leukemia 92% | OVCAR-8 ovarian 103% | OVCAR-5 ovarian 55.4% | OVCAR-4 ovarian 94.7% | SK-OV-3 ovarian 75.8% | IGROV1 ovarian 103% | OVCAR-3 ovarian 100% | HS 578T breast 97.8%

COc1cccc(C=NC(Cc2cnc[nH]2)C(=O)O)c1O (stereo unspecified)
inactive: SK-MEL-2 melanoma 70% | EKVX NSCLC 102% | SN12C renal 97.5% | UO-31 renal 84.1% | TK-10 renal 139% | ACHN renal 97.8% | CAKI-1 renal 86.5% | A498 renal 98.2% | HL-60(TB) leukemia 189% | CCRF-CEM leukemia 69.6% | MOLT-4 leukemia 120% | SR leukemia 132% | RPMI-8226 leukemia 48.1% | OVCAR-8 ovarian 81.1% | OVCAR-5 ovarian 85.5% | OVCAR-4 ovarian 95.9% | SK-OV-3 ovarian 102% | IGROV1 ovarian 64.8% | OVCAR-3 ovarian 102% | HS 578T breast 122%

CC(CO)NC1CCCCC1 (stereo unspecified)
inactive: SK-MEL-2 melanoma 110% | EKVX NSCLC 102% | SN12C renal 111% | UO-31 renal 86.8% | TK-10 renal 94.9% | ACHN renal 109% | CAKI-1 renal 109% | A498 renal 77.6% | HL-60(TB) leukemia 116% | CCRF-CEM leukemia 123% | MOLT-4 leukemia 98.9% | SR leukemia 104% | RPMI-8226 leukemia 112% | OVCAR-8 ovarian 103% | OVCAR-5 ovarian 102% | OVCAR-4 ovarian 102% | SK-OV-3 ovarian 111% | IGROV1 ovarian 102%

O=C(CC1(O)C(=O)N(Cc2ccccc2)c2ccc(Br)cc21)c1ccc(C(=O)NCC2CCC3(CC2)OOC2(CCCCC2)OO3)cc1 (stereo unspecified)
active: EKVX NSCLC -65% | SN12C renal -55.8% | UO-31 renal -73.3% | TK-10 renal -80.9% | ACHN renal -83% | CAKI-1 renal -90.8% | A498 renal -74% | HL-60(TB) leukemia -57.3% | CCRF-CEM leukemia -41.6% | MOLT-4 leukemia -37.3% | SR leukemia -40.7% | RPMI-8226 leukemia -7.69% | OVCAR-8 ovarian -40.9% | OVCAR-4 ovarian -34.1% | IGROV1 ovarian -36.2% | OVCAR-3 ovarian -84.1%
inactive: SK-MEL-2 melanoma 34.1% | OVCAR-5 ovarian 12.4% | SK-OV-3 ovarian 83.4% | HS 578T breast 22.6%

Reference: PubChem BioAssay (NCI)
